Measurements taken from paper PMC4336329 (PLoS ONE, 2015).
Hit rate of the full screen: of about 310,000 compounds, about 14,000 (4.5%) showed an effect of 50% or more. Effects have a minus sign here. The list comes from a sample in which strong results are over-represented; it also holds similar structures and randomly drawn compounds.

molecular target: human ether-à-go-go-related gene (hERG) potassium channel (human, UniProt Q12809); assay: primary screen, population patch clamp on CHO cells stably expressing hERG; higher = less effect of the substance
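Further: peak tail current of the secondary pulse compared with the same well before compound.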

Chain of human ether-à-go-go-related gene (hERG) potassium channel (Q12809 whole entry, looked up): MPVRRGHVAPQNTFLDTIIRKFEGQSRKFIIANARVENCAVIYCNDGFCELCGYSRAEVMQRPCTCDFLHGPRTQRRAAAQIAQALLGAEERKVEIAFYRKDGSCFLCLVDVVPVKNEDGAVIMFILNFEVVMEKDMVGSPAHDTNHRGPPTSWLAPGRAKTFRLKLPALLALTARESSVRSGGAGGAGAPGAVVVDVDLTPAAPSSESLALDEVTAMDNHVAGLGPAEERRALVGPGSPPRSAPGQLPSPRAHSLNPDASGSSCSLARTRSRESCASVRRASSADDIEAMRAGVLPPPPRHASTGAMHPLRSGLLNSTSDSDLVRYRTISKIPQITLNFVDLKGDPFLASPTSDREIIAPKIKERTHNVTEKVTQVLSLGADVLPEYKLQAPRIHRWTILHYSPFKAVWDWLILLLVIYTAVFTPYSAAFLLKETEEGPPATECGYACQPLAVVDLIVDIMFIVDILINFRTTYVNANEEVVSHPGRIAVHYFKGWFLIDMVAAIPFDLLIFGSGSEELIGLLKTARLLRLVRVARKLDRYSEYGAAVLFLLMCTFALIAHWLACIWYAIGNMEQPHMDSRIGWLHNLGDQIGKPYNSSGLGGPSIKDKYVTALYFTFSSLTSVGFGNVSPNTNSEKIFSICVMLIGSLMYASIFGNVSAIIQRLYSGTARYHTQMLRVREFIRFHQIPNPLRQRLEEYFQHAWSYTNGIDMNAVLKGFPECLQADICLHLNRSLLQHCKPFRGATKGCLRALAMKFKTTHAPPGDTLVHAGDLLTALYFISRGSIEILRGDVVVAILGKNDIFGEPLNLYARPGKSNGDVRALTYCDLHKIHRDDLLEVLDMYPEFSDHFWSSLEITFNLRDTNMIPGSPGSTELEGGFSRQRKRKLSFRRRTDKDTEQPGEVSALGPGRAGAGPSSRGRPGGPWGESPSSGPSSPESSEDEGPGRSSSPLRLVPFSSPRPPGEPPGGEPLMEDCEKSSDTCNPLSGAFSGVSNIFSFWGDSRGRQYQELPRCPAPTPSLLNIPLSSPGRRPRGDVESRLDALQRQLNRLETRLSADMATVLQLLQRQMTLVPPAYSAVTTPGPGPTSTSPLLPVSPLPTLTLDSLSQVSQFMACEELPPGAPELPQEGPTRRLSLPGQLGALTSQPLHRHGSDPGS

Compound | hERG current change (%, negative = inhibition) at 10uM [%]
O=C(Nc1ccc2c(c1)OCCO2)C1CCN(C(=O)c2ccc(Br)cc2)CC1 | -52.7
C=CCOC(=O)C1=C(C)NC(=S)NC1/C=C/c1ccccc1 (centres unmarked) | -4.63
CCOC(=O)N1CCC(N2C(=O)c3ccccc3C2Nc2cc(OC)c(OC)c(OC)c2)CC1 (centres unmarked) | -17.8
Cc1ccc(C(=O)C[n+]2ccc(Cc3ccccc3)cc2)cc1.[Cl-] | -73.6
Cc1ccc(Nc2nc(N)c([N+](=O)[O-])c(N3CCOCC3)n2)cc1C | -13.9
COc1ccc(C(=O)Nc2ccc(N3CCN(C)CC3)cc2)cc1[N+](=O)[O-] | -38.5
COc1ccccc1CNC(=O)COC(=O)c1cc(C)oc1C | 0.456
O=C(c1cc2sccc2n1Cc1ccc(F)cc1)N1CCCc2ccccc21 | 15.3
Cc1ccc(NC(=O)[C@H](NC(=O)[C@@H]2Cc3ccccc3CN2)c2ccccc2)cc1 | -64.1
CCCNCC(O)Cn1c2ccccc2n2c(=O)cc(C)c(C#N)c12 (centres unmarked) | -29.7
CCOc1ccc(CN2CCN(Cc3c[nH]c4ccccc34)CC2)cc1.O=C(O)C(=O)O | -84.4
CCOc1ccccc1C(=O)NCCNC(=O)c1ccccc1OCC | -2.01
COc1ccc(N2CCN(Cc3nc4ccccc4n3C)CC2)cc1 | -18.2
O=C(CSc1nc2ccccc2nc1N1CCOCC1)Nc1ccccc1F | -4.19
CCOC(=O)N1CCC(n2c(SCC(=O)NCCc3ccc(S(N)(=O)=O)cc3)nc3ccccc3c2=O)CC1 | 21
CCN(c1ccc(OC)cc1)S(=O)(=O)c1csc(C(N)=O)c1 | 6.68
COc1ccc(S(=O)(=O)N2CCN(C(=O)c3ccc(C)o3)CC2)cc1 | -5.16
CCC(C)NC(=O)CCC(=O)Nc1ccc2nc(N3CCOCC3)cc(C)c2c1 (centres unmarked) | 2.55
CC(NCc1ccco1)C(=O)N1CCc2ccccc2C1.Cl (centres unmarked) | 14
COc1ccccc1N(CC1CO1)S(=O)(=O)c1ccc(C)cc1 (centres unmarked) | 18.9
Cc1cc(-n2cccn2)ccc1CN1CCN(CC(C)C)C(CCO)C1 (centres unmarked) | -45.5
COc1ccc(C(=O)Nc2cc(C)on2)cc1OC | 10
Cc1nc(C)c(-c2ccc(SCC(=O)Nc3cccc(F)c3)nn2)s1 | 8.66

Compound | hERG current change (%, negative = inhibition) at 10uM [%]
CCCn1c(SCC(=O)N2CCN(c3ccc(OC)cc3)CC2)nc2c1c(=O)n(C)c(=O)n2C | -36
COc1cccc(NC(=S)N(CCCN2CCOCC2)C(C)c2cc3ccccc3o2)c1 (centres unmarked) | -44
CCCCc1ccc(NC(=O)CSc2nc(=O)n(CCN(CC)CC)c3c2CCCC3)cc1 | -66.7
COc1ccc(C(=O)Nc2nc(CC(=O)NCCc3ccccc3OC)cs2)cc1 | -6.94
CC(C)(C)OC(=O)CNC(=O)c1nc[nH]c1C(=O)N1CCN(C(=O)OC(C)(C)C)CC1 | -15.8
COc1ccc(Cn2nnnc2C(c2cc3cccc(C)c3[nH]c2=O)N2CCOCC2)cc1 (centres unmarked) | -43.6
COc1ccc(NC(=O)c2ccc(-c3ccc([N+](=O)[O-])cc3)o2)cc1OC | -64.9
C/C(=N\NC(=S)NCc1ccccc1)c1ccc2ccccc2c1 | 15.9
Cc1cn(S(=O)(=O)c2cc(Br)ccc2Br)cn1 | 1.08
O=C(O)c1ccccc1NC(=O)N1C[C@H]2C[C@@H](C1)c1cccc(=O)n1C2 | 3.86
CCOC(=O)c1ccc(S(=O)(=O)N2CCN(C(C)=O)CC2)cc1 | 0.122
CC(=O)Cn1c(N2CCC(Cc3ccccc3)CC2)nc2c1c(=O)[nH]c(=O)n2C | 10.3
N#CCOc1coc(CN2CCN(c3cccc(Cl)c3)CC2)cc1=O | -0.696
CCN(CC)CCOC(=O)c1c(C)oc2ccc(OC)cc12.Cl | -36.6
O=C(NCCCN1CCN(Cc2ccccc2Cl)CC1)Nc1ccccc1 | -56.8
O=S(=O)(NCC(c1cccnc1)N1CCN(Cc2ccccc2)CC1)c1ccccc1 (centres unmarked) | -68.9
CC(C)NC(=O)C1CCN(C2CCN(C(=O)c3cc4c(s3)CCCCC4)CC2)CC1 | -51.8
Cc1cccc2c1NC(C)CC2C.Cl (centres unmarked) | 8.01
Cc1ccc(-n2c(=O)[nH]cc(C(=O)Nc3ccc4c(c3)OCCO4)c2=O)cc1 | 18.3
CCCC(=O)N1CCN(c2ccc(NC(=O)c3cccs3)cc2Cl)CC1 | -66.8
COC(=O)c1ccc(NC(=O)CS(=O)(=O)Cc2ccccc2)cc1 | 1.28
CCOC(=O)CC(=O)CSc1ccc2nnc(-c3ccc(F)cc3)n2n1 | -23.4
CC(=O)c1ccc(NC(=S)N(CCCN(C)C)Cc2ccccc2)cc1 | -53.3

Compound | hERG current change (%, negative = inhibition) at 10uM [%]
O=C1CC(c2cc(-c3ccccc3)no2)C1 | -9.96
CCOC(=O)c1c(S(=O)(=O)NCCc2ccco2)c(C)n(C)c1C | -1.25
Cc1c(Cl)cccc1NC(=S)N(CCN(C)C)C(C)c1ccco1 (centres unmarked) | -55.9
CCCCn1nnc(NC(=O)c2ccc(-c3cccc(Cl)c3)o2)n1 | -40.8
O=C(COC(=O)c1ccc(Br)o1)NCc1cccs1 | -4.11
O=C(CSc1nnc(C2CC2)n1C1CC1)Nc1cccc(Br)c1 | -75.1
CCCCC[C@H](O)/C=C/[C@@H]1[C@@H](C/C=C\CCCC(=O)O)[C@@H](O)C[C@H]1O.NC(CO)(CO)CO | 9.22
CCOc1ccc(Cn2c3ccc(OC)cc3c3nc4ccccc4nc32)cc1 | 15.4
COc1ccc(-n2c(C)n[nH]c2=O)cc1OC | 10.7
O=C(OCc1cn(-c2ccc(Cl)c(Cl)c2)nn1)c1ccccc1Cl | -5.05
O=P(c1ccccc1)(c1ccccc1)c1nc(-c2ccc(Cl)cc2)oc1N1CCOCC1 | -74.1
Br.C=CCn1c(=N)n(CC(=O)c2cccc([N+](=O)[O-])c2)c2ccccc21 | -56.7
COC(=O)C[C@H]1c2cc(C(F)(F)F)ccc2S(=O)(=O)N1c1ccc(N(C)C)cc1 | -20.9
Cc1cc(C)c(C(=O)/C=C/c2ccc(C(C)C)cc2)c(=O)[nH]1 | 10
O=C(CSc1n[nH]c(-c2ccco2)n1)Nc1sc2c(c1C(=O)Nc1ccccc1)CCCC2 | -41
O=C(Cn1ncc2c([nH]c3ccccc32)c1=O)Nc1ccc(CN2CCCCC2)cc1 | -65.8
O=C(c1ccc(OC2CCN(C/C=C/c3ccccc3)CC2)cc1)N1CCCC1 | -75.7
Cc1cc(Br)ccc1OCCN1CCCC1.O=C(O)C(=O)O | -36.8
Cc1ccc(NC(=O)CSCC(=O)NCc2ccco2)cc1 | -0.0131
CCOc1ccc2c(c1)-c1c(ssc1=S)C(C)(C)N2 | 4.44
CN(C)c1ccc(/C=C(/NC(=O)c2ccccc2)C(=O)NCCN2CCOCC2)cc1 | 4.15
CC1(CCC(=O)N2CCCC(N3CCN(c4cccc(C(F)(F)F)c4)CC3)C2)CC1 (centres unmarked) | -61.5
CCN(CC)CCCn1c2c(c(SCC(=O)Nc3ccc(C)c(F)c3)nc1=O)CCC2 | -64.5

Compound | hERG current change (%, negative = inhibition) at 10uM [%]
CC(=O)Nc1ccc(S(=O)(=O)N2CCCC(C(=O)O)C2)cc1 (centres unmarked) | -3.16
Cc1ccccc1C(=O)N1CCN(c2ccc(NC(=O)c3ccco3)cc2Cl)CC1 | -43.2
O=[N+]([O-])c1ccc(N2CCCCCC2)c2ncccc12 | 5.54
CCCC(=O)Nc1cccc(C(=O)Nc2ccccc2OCC)c1 | -14.7
CCCn1c(Cc2ccccc2)nnc1SCC(=O)N1CCOCC1 | 16.7
CCc1ccccc1OCC(=O)Nc1cc(S(=O)(=O)N(CC)CC)ccc1N1CCOCC1 | -7.83
Cc1ccc(C(C)C)c(O)c1 | 19.7
CC(=O)N1CCc2cc(S(=O)(=O)NC(C(=O)Nc3nc(C)cs3)C(C)C)ccc21 (centres unmarked) | 8.38
CN(C)c1ccc(C(=O)c2ccccc2C(=O)O)c(O)c1 | 12.7
O=C(Nc1ccc(Cl)cc1)C1=Cc2ccccc2OC1 | -9.34
Cc1c(NC(=O)C(C)OC(=O)c2cccs2)c(=O)n(-c2ccccc2)n1C (centres unmarked) | 3.46
C[C@H](NC(=O)N1CCn2c1nc1ccccc12)C(=O)NCC1CCCO1 (some centres unmarked) | 20.8
OCCNc1c2c(nc3ccccc13)CCCC2 | -39
CCC(C)N(CC(=O)NCc1ccc(OC)cc1)C(=O)c1csnn1 (centres unmarked) | -18.3
O=C(/C=C/c1cccc([N+](=O)[O-])c1)N1CCN(C(=O)c2ccco2)CC1 | -64.8
O=C(CCC(=O)OCC(=O)c1ccccc1)Nc1cccc(Cl)c1 | 21.5
Cc1cc(C)n(CC(=O)NNC(=O)COc2ccc(Cl)cc2Cl)n1 | 3.06
Cc1ccc(OCCCN2CCOCC2)c([N+](=O)[O-])c1.O=C(O)C(=O)O | -12
CC(=O)N1CCN(C(=O)c2cc3ccccc3o2)CC1 | 20.1
COC(=O)c1cc(=O)n(Cc2cccs2)c(=Nc2ccccc2)s1 | -0.229
